Experimental data reported in a collection of fitness landscapes (doi:10.1126/science.1257360).
The full ranking holds about 140,000 sequences; the median of “enrichment ratio after two sorts for PhoP signalling” is about 0, and the highest 2% start at about 11. What follows is part of a selection rich in the highest values, with near analogues and random picks from the rest.

B1: PhoQ; a variant is named by its letters at X, in order, P23837 (parent)
chain: MKKLLRLFFPLSLRVRFLLATAAVVLVLSLAYGMVALIGYSVSFDKTTFRLLRGESNLFYTLAKWENNKLHVELPENIDKQSPTMTLIYDENGQLLWAQRDVPWLMKMIQPDWLKSNGFHEIEADVNDTSLLLSGDHSIQQQLQEVREDDDDAEMTHSVAVNVYPATSRMPKLTIVVVDTIPVELKSSYMVWSWFIYVLSANLLLVIPLLWVAAWWSLRPIEALAKEVRELEEHNRELLNPATTRELTSLVRNLNRLLKSERERYDKYRTTLTDLTHSLKTPLXXLQXXLRSLRSEKMSVSDAEPVMLEQISRISQQIGYYLHRASMRGGTLLSRELHPVAPLLDNLTSALNKVYQRKGVNISLDISPEISFVGEQNDFVEVMGNVLDNACKYCLEFVEISARQTDEHLYIVVEDDGPGIPLSKREVIFDRGQRVDTLRPGQGVGLAVAREITEQYEGKIVAGESMLGGARMEVIFGRQHSAPKDE

Variants of: B1
Experiment: enrichment ratio after two sorts for PhoP signalling (ratio (wild type AVST 3.29)); higher = more functional
Conditions: with PhoP (E. coli)

Variant	enrichment ratio
MRCY	≤ 0.25
ALEK	≤ 0.25
QMAV	≤ 0.25
HMTD	≤ 0.25
LMTS	0.708
YCYV	≤ 0.25
SCYS	0.535
QMGG	≤ 0.25
LLQC	≤ 0.25
ATNL	5.25
ATPL	5.31
ATCL	18.6
ATCI	12.5
ATMD	27.9
ATMW	26.9
ATHW	≤ 0.25
ATPW	≤ 0.25
ATCK	3.27
ATGD	≤ 0.25
ATYD	≤ 0.25
ATCA	5.9
WGSP	≤ 0.25
HYYD	≤ 0.25

Variant	enrichment ratio
WSIS	≤ 0.25
ITGG	≤ 0.25
MSAK	≤ 0.25
EGWA	≤ 0.25
DSML	≤ 0.25
IFTF	≤ 0.25
PWYL	≤ 0.25
YTCW	≤ 0.25
ADCW	≤ 0.25
ATCW	11.3
HMKN	≤ 0.25
NKTY	≤ 0.25
AHAY	1.08
AKAY	13.6
AIAY	6.61
ANNY	6.43
AQAY	15.2
AQYI	≤ 0.25
ANYI	≤ 0.25
NQAY	≤ 0.25
ANAY	36.4
CPSL	≤ 0.25
QEVG	≤ 0.25

Variant	enrichment ratio
FDGF	≤ 0.25
HSWS	≤ 0.25
NKSN	≤ 0.25
WFED	≤ 0.25
WRFE	≤ 0.25
IQAV	≤ 0.25
NVMV	≤ 0.25
SLCH	11.6
ITCH	≤ 0.25
THCH	5.09
SHCH	16
WLCH	≤ 0.25
SHMH	3
STCH	12.6
GTCH	4.08
CTCH	≤ 0.25
TTCH	15
YTCH	0.285
KLCH	≤ 0.25
DCLL	≤ 0.25
YWMV	≤ 0.25
YISQ	0.456
YEYI	≤ 0.25

Variant	enrichment ratio
RIQD	≤ 0.25
APKL	≤ 0.25
KTLD	≤ 0.25
QTQN	≤ 0.25
LCCT	≤ 0.25
EDCL	≤ 0.25
KEMG	≤ 0.25
NIQL	≤ 0.25
SIQL	13.1
STQL	17.1
SAQL	9.87
QEQL	≤ 0.25
SGQL	12
SQQL	2.28
SMQL	12.1
SLQL	5.85
YTQL	≤ 0.25
KYQL	≤ 0.25
QLRC	≤ 0.25
KRKR	≤ 0.25
YDDH	≤ 0.25
EAQW	≤ 0.25
TNTH	1.01

Variant	enrichment ratio
TNTA	10.1
TNTD	≤ 0.25
TNTI	15.8
TNTK	≤ 0.25
TNNK	≤ 0.25
TNTC	11.6
TNTS	13.4
TNIC	≤ 0.25
WEHT	≤ 0.25
FCPF	≤ 0.25
IDMQ	≤ 0.25
VSQK	≤ 0.25
HKCQ	≤ 0.25
AKCQ	19.1
AICQ	3.77
MKCQ	≤ 0.25
TKCQ	11.7
AWCQ	≤ 0.25
PWVC	≤ 0.25
MMCL	4.1
HKCL	3.32
TKCE	7.83
TKCI	10.8

Variant	enrichment ratio
AKCV	3.07
TKCS	13.2
KKCV	≤ 0.25
TKCV	30.6
KKCL	1.66
MKCL	16.5
GGMT	≤ 0.25
TKCL	14.6
SKMP	≤ 0.25
GFDT	≤ 0.25
WRTW	≤ 0.25
DDAA	≤ 0.25
ARFW	≤ 0.25
SIAC	13
NGAC	≤ 0.25
AEFC	6.7
AEAC	43.5
GGAC	≤ 0.25
VHAC	≤ 0.25
TGAC	11.4
KYAC	≤ 0.25
AEYS	1.65
SPAC	≤ 0.25

Variant	enrichment ratio
AIAC	19.1
KKAC	≤ 0.25
MDLS	≤ 0.25
WPPG	≤ 0.25
LANA	≤ 0.25
GFDD	≤ 0.25
LCAI	≤ 0.25
VLNL	≤ 0.25
AKAC	19.7
TIAC	12.1
WIAC	≤ 0.25
ADAC	0.792
RIAC	≤ 0.25
AAAC	≤ 0.25
MYGT	≤ 0.25
TEWY	0.326
MPYR	≤ 0.25
TTQQ	21.5
